# The sample as a whole holds a higher share of hits than the screen did.
# Tgondii IFNg – inhibitors of Toxoplasma gondii growth with IFN-gamma; actives 3.8% (n = 69,000); activity change, negative = inhibition, % (test concentration not listed); Toxoplasma gondii growth in IFN-gamma-treated host cells; active compounds read low; in the data active = activity change below about -70%, passing the limit was not always enough;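 note: host cells are HeLa cells infected with Toxoplasma gondii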
# * = called active by the depositor; i = inactive; ! = a repeat was not active.
SMILES,Tgondii IFNg
Cc1c(Cl)cccc1NC(=O)c1cc2cccnc2n(Cc2ccc(F)cc2)c1=O,145.6
CCCC1C(c2ccccc2)NC(c2ccccc2)CC1(O)c1ccc(F)cc1 (stereo unspecified),-97.4*
COc1ccc2n[nH]c(CN3C[C@@H]4[C@H](C3)[C@H]3CC[C@@H]4O3)c2c1,27.1
c1ccc(CN2CCOC3(CCN(c4ncccn4)CC3)C2)cc1,1.4
CCN(Cc1ccc(F)cc1)C(=O)C(C)N1CCCC1=O (stereo unspecified),-1.2
COc1ccc(C)cc1NC(=O)c1cc2cccnc2n(Cc2ccccc2)c1=O,27.9
CCOP(=S)(OCC)Oc1nc(Cl)c(Cl)cc1Cl,-75.8*!
c1ccc(O[C@@H]2CC[C@@H]3[C@H]2OCCN3CC2CCOCC2)nc1,4.6
Cc1noc(C)c1CN1CC2CC(C1)N(CCO)C2 (stereo unspecified),-2.6
CCN1C[C@H]2[C@H](OC)CCN(C(=O)c3cc(C4CC4)on3)[C@H]2C1,-0.8
Cn1cc(CN2CC[C@H]3C[C@H](c4ccncn4)O[C@H]3C2)cn1,-0.8
c1ccc(CN2C[C@H]3OCCN(CC4CCCO4)[C@H]3C2)nc1 (stereo partly specified),37.6
CCCn1c(C)c(C(=O)c2cccc3ccccc23)c2ccccc21,32.5
CCCN1CCC[C@@H]2Cc3[nH]ncc3C[C@H]21,-73.2*
Cn1cc(CN2C[C@H]3COC[C@@]3(COc3ncccc3F)C2)cn1,-1.5
c1ccc(CN2CCO[C@H]3[C@H]2CC[C@H]3OCc2cccnc2)nc1,9.0
CCCN1CCC[C@@H]2Cc3nc(N)ncc3C[C@H]21,13.5
CN(C)c1ccc(/C=C/C(=O)C2C(=O)N(C)C3(C)CC2c2cc(Cl)ccc2O3)cc1 (stereo unspecified),21.2
CNC(=O)Oc1c(Cl)cc(Cl)cc1Cl,19.6
Cc1ccc(CN2[C@@H]3CC[C@H]2CN(C)C(=O)C3)s1,-36.1
Cc1cccnc1CC(C)NC1CCN(C(=O)c2ccccc2)CC1 (stereo unspecified),0.0
O=C(NCc1c(F)cccc1F)c1cc2cccnc2n(Cc2ccccc2F)c1=O,102.0
Cc1ccc(N2CCC3(CC2)C(=O)N(C)CCN3C)nn1,142.8
O=S1(=O)C=CC(NC2CCC3(CCNCC3)CC2)C1 (stereo unspecified),3.4
C=CCN1CC[C@@H]2[C@@H]1CCN2c1ncc(F)cn1,2.8
SMILES,Tgondii IFNg
Cc1cc(CC(C)NCC(=O)Nc2cnccn2)n[nH]1 (stereo unspecified),8.1
COc1ccc(N2C(=O)NC(=O)C3(Cc4cccc(F)c4N4CCC(c5ccccc5)CC43)C2=O)cc1 (stereo unspecified),-99.3*
CN1CC2C[C@@]2(NC(=O)c2cccc(F)c2)C1 (stereo partly specified),1.2
CN(C)C(CN)c1cccc(C(F)(F)F)c1 (stereo unspecified),-63.7
CN1CCc2c(COCC(=O)N3CCCC3)cncc2C1,0.5
CO[C@@H]1C(O)[C@H](O[C@H]2CC[C@@]3(C=O)[C@H](CC[C@@H]4[C@@H]3CC[C@]3(C)[C@@H](C5=CC(=O)OC5)CC[C@]43O)C2)OC(C)[C@@H]1O (stereo partly specified),-74.6*
CC[C@H]1CN2CCC1C[C@@H]2[C@@H](O)c1ccnc2ccc(OC)cc12 (stereo partly specified),-78.2*!
COc1ccc(C2=NCC(=O)N(Cc3nc(-c4ccccc4)oc3C)c3sccc32)cc1,-95.2*
COCCCN1CCCCC12CC(=O)N(c1cncnc1)C2 (stereo unspecified),63.7
Cc1ncc(C(=O)NC2CCN(CC3(c4ccc(Cl)cc4)CCC3)CC2)c(C)n1,-48.4
C=C[C@H]1CN2CC[C@H]1C[C@@H]2[C@@H](OC(=O)OCC)c1ccnc2ccc(OC)cc12,3.2
C=CCN1CCN(c2ncc(F)cn2)Cc2ccc(C)nc21,37.3
CO[C@H]1CCN(C(=O)c2cccc(C)n2)[C@H]2CN(CC3CC3)C[C@@H]12,61.4
CN(C)CCN1C[C@H](OCc2ccccn2)[C@@H]2COC[C@@H]21,-39.6
CS(=O)CCCCN=C=S (stereo unspecified),10.2
Cn1cc(N2CCC3(CCN(Cc4ccncc4)C3)C2=O)cn1 (stereo unspecified),-64.5
COCCN1CCN(C)C2(CCN(Cc3ccncc3)CC2)C1=O,-22.4
CC(Cc1cccnc1)NCc1c(C(=O)N2CCCCCCC2)nc2ccc(Cl)cn12 (stereo unspecified),-42.8
COCc1cncc2c1CCN(S(=O)(=O)C1CC1)C2,16.1
COCCN1CCC12CCN(C(=O)Cc1cccs1)C2 (stereo unspecified),173.1
CC(=O)C1CCC2C3CCC4C[C@H](O)CCC4(C)C3C[C@H](O)C12C (stereo partly specified),-33.5
O=S(=O)(N[C@H]1CCO[C@]2(CCNC2)C1)C1CC1,-1.6
C=CCSCC(=O)N1CCC2(CCNCC2)CC1,-38.9
